# Measured values taken from PubChem BioAssay.
# Several values for one entry are separate records, joined by “and”; a condition that tells them apart may be missing. Identical values can stand only once. Inconclusive results are not listed. Activity calls are given as the source filed them. Rule as the data show it, unless noted: active = inhibition above about 80%; inactive = the rest.
# Tests used:
# [1] = growth inhibition of DIPG glioma cells, dose response, cell-based, SU-DIPG-XIII, MIPE4.0, CellTiter-Glo, qHTS (AID 1347061; cut-off not given, nearly all actives have AC50 up to about 37 µM;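 also: cells exposed to compound for 48 hours before readout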); conditions: SU-DIPG-XIII viability, CellTiter-Glo ATP luminescence
# [2] = growth inhibition of DIPG glioma cells, dose response, cell-based, JHH-DIPG-1, MIPE4.0, CellTiter-Glo, qHTS (AID 1347062; cut-off not given, nearly all actives have AC50 up to about 27 µM;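 as to AC50: cells exposed to compound for two days before readout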); conditions: JHH-DIPG-1 viability, CellTiter-Glo ATP luminescence
# [3] = growth inhibition of DIPG glioma cells, dose response, cell-based, SU-DIPG-IV, MIPE4.0, CellTiter-Glo, qHTS (AID 1347063; cut-off not given, nearly all actives have AC50 up to about 30 µM;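 also: compound exposure lasted 48 hours before the viability readout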); conditions: SU-DIPG-IV viability, CellTiter-Glo ATP luminescence
# [4] = growth inhibition of DIPG glioma cells, dose response, cell-based, SU-DIPG-XIII, MIPE5.0, CellTiter-Glo, qHTS (AID 1347064; cut-off not given, nearly all actives have AC50 up to about 23 µM;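 as to AC50: cells exposed to compound for 48 hours before the viability read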); conditions: SU-DIPG-XIII viability, CellTiter-Glo ATP luminescence
# [5] = viability loss in pontine glioma line – cell-based, SU-DIPG-XXV, MIPE5.0, CellTiter-Glo, qHTS, dose response (AID 1347065; cut-off not given, nearly all actives have AC50 up to about 26 µM;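 also: cells exposed to compound for 48 hours before ATP readout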); conditions: CellTiter-Glo ATP luminescence
# [6] = SU-DIPG-VI glioma cell viability, MIPE4.0 library, CellTiter-Glo luminescence, qHTS (AID 1347066; cut-off not given, nearly all actives have AC50 up to about 30 µM;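 also: cells exposed to compound for 48 hours before readout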); conditions: CellTiter-Glo ATP luminescence
# [7] = JHH-DIPG-1 glioma cell viability, MIPE5.0 library, CellTiter-Glo luminescence, qHTS (AID 1347067; cut-off not given, nearly all actives have AC50 up to about 26 µM;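 also: cells exposed to compound for 48 hours before readout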); conditions: JHH-DIPG-1 glioma viability, CellTiter-Glo ATP luminescence
# [8] = SU-DIPG-XXV glioma cell viability, MIPE5.0 library, qHTS (AID 1347068; cut-off not given, nearly all actives have IC50 up to about 30 µM;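 as to IC50: cells exposed to compound for 48 hours before viability readout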)
# [9] = sensitizers of A549 cells to miR-34 induction, primary screen, imaging, A549 dox-inducible miR-34, nuclei and caspase counts (AID 1347080;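 active = compounds whose cell count with miR-34 switched on is under 0.7 times the count with it off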); conditions: A549 miR-34 inducible, Hoechst nuclei count, 48 h
# [10] = modifiers of HSF1 nuclear foci, imaging, Selleck Cancer Library (AID 1347162; in the data active = plate-normalised HSF1 focus index below about 0.46); conditions: human cells, at 10 µM; SSMD: measured here: HSF1 foci SSMD mean; cell count: measured here: cell number; plate-normalised HSF1 focus index: stronger effect = lower value
# [11] = survival rescue of mitochondrial mutant cells in low glucose, primary screen, MELAS cybrids, Rieske KO mouse fibroblasts, CellTiter-Glo (AID 1508586;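 active = mean z-score across replicates of 1.96 or higher in either the MELAS or the Rieske mutant cell line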;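 also: z relative to plate mean and SD of compound and empty wells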)
# [12] = LFS_MB_P medulloblastoma growth inhibition, cell-based, chromothripsis tumors, cisplatin or BGB combos (AID 1671449); conditions: LFS_MB_P medulloblastoma cells;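 also: cells exposed for 96 hours; 0% = vehicle DMSO and 100% = killing by high DMSO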
# [13] = HDN33 neuroblastoma growth inhibition, cell-based, chromothripsis tumors, cisplatin or BGB combos (AID 1671450); conditions: HDN33 neuroblastoma cells, stronger effect = higher value;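 also: cells exposed to compound for four days; 0% = vehicle DMSO and 100% = cell killing by high DMSO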
# [14] = ICB984 medulloblastoma cell growth inhibition, synergistic combos for chromothripsis tumors, cisplatin or BGB combos (AID 1671451; call rule not given here;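 also: cells exposed for 96 hours before readout; 0% = vehicle DMSO and 100% = killing by high DMSO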); conditions: ICB984 medulloblastoma cells, drug combinations, stronger effect = higher value
# [15] = LFS_MB_1R medulloblastoma cell growth inhibition, synergistic combos for chromothripsis tumors, cisplatin or BGB combos (AID 1671452); conditions: LFS_MB_1R medulloblastoma cells, stronger effect = higher value;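 also: cells exposed for 96 hours before readout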
# [16] = HTB85 osteosarcoma cell growth inhibition, synergistic combos for chromothripsis tumors, BGB or cisplatin IC20 combos (AID 1671453); conditions: HTB85 osteosarcoma cells, drug combinations, stronger effect = higher value;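 also: cells exposed for 96 hours before readout; 0% = vehicle DMSO and 100% = high DMSO killing control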
# [17] = CRL2098 osteosarcoma cell growth inhibition, synergistic combos for chromothripsis tumors, BGB or cisplatin IC20 combos (AID 1671454); conditions: CRL2098 osteosarcoma cells, drug combinations, stronger effect = higher value;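 also: cells exposed for 96 h before readout; 0% = vehicle DMSO and 100% = killing by high DMSO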
# [18] = HD-MB03 medulloblastoma cell growth inhibition, synergistic combos for chromothripsis tumors, BGB or cisplatin IC20 combos (AID 1671455; in the data active = inhibition above about 83%;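 also: 0% = vehicle DMSO and 100% = high DMSO as cytotoxic control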); conditions: HD-MB03 medulloblastoma cells, stronger effect = higher value
# [19] = UWB1.289 ovarian carcinoma cell growth inhibition, synergistic combos for chromothripsis tumors, BGB or cisplatin combos (AID 1671456); conditions: UWB1.289 ovarian carcinoma cells, stronger effect = higher value;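 also: cells exposed to compound for four days; 0% = vehicle DMSO and 100% = killing by high DMSO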
# [20] = LFS_MB_2R medulloblastoma cell growth inhibition, synergistic combos for chromothripsis tumors, cisplatin combos (AID 1671457); conditions: LFS_MB_2R medulloblastoma cells, stronger effect = higher value;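 also: cells exposed to compound for four days before readout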
# [21] = MDA-MB-436 breast carcinoma cell growth inhibition, synergistic combos for chromothripsis tumors, BGB or cisplatin combos (AID 1671458; call rule not given here;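 also: cells exposed for 96 hours; 0% = vehicle DMSO and 100% = killing by high DMSO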); conditions: MDA-MB-436 breast carcinoma growth inhibition, drug combinations, stronger effect = higher value
# [22] = UWB1.289_BRCA1 ovarian cancer growth, cell-based, BGB or cisplatin combinations (AID 1671459); conditions: UWB1.289 BRCA1 ovarian carcinoma, drug combinations, stronger effect = higher value
# [23] = human astrocyte viability loss, single and combined drugs, cytotoxicity control for chromothriptic childhood tumor combination screen, cell-based, BGB or cisplatin IC20 combos (AID 1671460); conditions: Human astrocytes, drug combinations, stronger effect = higher value;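 also: cells exposed to compounds for 96 hours before viability readout; 0% = vehicle and 100% = killing control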
# [24] = growth inhibition of BT084 medulloblastoma cells, cell-based, ICGC_MB145, cisplatin and BGB IC40 combos (AID 1671461); conditions: drug combinations, stronger effect = higher value;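 also: cells exposed to drugs for 96 hours; 0% = vehicle DMSO and 100% = high DMSO full killing control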
# [25] = growth inhibition of RCMB18 medulloblastoma cells, cell-based, cisplatin and BGB IC40 combos (AID 1671462); conditions: stronger effect = higher value;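 also: cells exposed to compound for four days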
# [26] = growth inhibition of CRL1545 osteosarcoma cells, cell-based, cisplatin and BGB IC20 combos (AID 1671464); conditions: stronger effect = higher value;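 also: cells exposed to compound for 96 hours before readout; 0% = vehicle DMSO and 100% = high DMSO killing control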
# [27] = growth inhibition of DIPG glioma cells, dose response, cell-based, SU-DIPG-XVII, MIPE5.0, CellTiter-Glo, qHTS (AID 1347060; cut-off not given, nearly all actives have AC50 up to about 26 µM); conditions: SU-DIPG-XVII viability, CellTiter-Glo ATP luminescence
# [28] = stronger effect = lower value, cell number ratio, induced over uninduced
# [29] = measured here: relative caspase fold change +Dox/-Dox
# [30] = measured here: total cells with miR-34 induction, stronger effect = lower value
# [31] = measured here: total cells without miR-34 induction
# [32] = MELAS cybrid survival, CellTiter-Glo 48 h, stronger effect = higher value
# [33] = Rieske KO mouse fibroblast survival, CellTiter-Glo 72 h
# [34] = measured here: combination with BGB IC40, at 0.05 µM
# [35] = measured here: with BGB IC20 combination, at 0.5 µM
# [36] = measured here: with cisplatin IC20 combination, at 0.5 µM
# [37] = measured here: combination with cisplatin, at 0.5 µM
# [38] = measured here: combination with cisplatin, at 5 µM
smiles,measurement,setting,value
Nc1ccccc1NC(=O)c1ccc(CNC(=O)OCc2cccnc2)cc1,AC50,[1],14.8 µM (active)
same,AC50,[2],4.69 µM (active)
same,AC50,[3],1.32 µM (active)
same,AC50,[4],3.32 µM (active)
same,AC50,[5],2.35 µM (active)
same,AC50,[6],3.72 µM (active)
same,AC50,[7],2.95 µM (active)
same,IC50,[8],5.25 µM (active)
same,fold change,[9]; [28],0.935 (inactive) and 1.04 (inactive)
same,fold change,[9]; [29],1.69 and 0.81
same,cell count,[9]; [30],3300 and 2250
same,cell count,[9]; [31],3530 and 2180
same,SSMD,[10],2.19
same,cell count,[10],6960
same,plate-normalised HSF1 focus index,[10],1.11 (inactive)
same,z-score,[11]; [32],-0.681 (inactive)
same,z-score,[11]; [33],-1.12
same,inhibition,"[12]; at 0.5 µM, stronger effect = higher value",20.5% (inactive) and 31.3% (inactive)
same,inhibition,"[12]; measured here: combination with BGB IC20, at 0.005 µM",9.17% and -14%
same,inhibition,"[12]; measured here: combination with BGB IC40, at 0.005 µM",-20.6% and -27.1%
same,inhibition,[12]; [34],-4.42% and -24.6%
same,inhibition,"[12]; measured here: combination with cisplatin, at 0.5 µM, stronger effect = higher value",46.4% and 85.2%
same,inhibition,"[12]; measured here: combination with cisplatin, at 5 µM, stronger effect = higher value",118% and 115%
same,inhibition,"[13]; BGB combo, at 5 µM",97.1% and 92.4%
same,inhibition,[13]; at 0.5 µM,44% (inactive) and 41% (inactive)
same,inhibition,"[13]; cisplatin combo, at 5 µM",99.7% and 97%
same,inhibition,[13]; [35],39.9% and 34.6%
same,inhibition,[13]; [36],48.7% and 57.6%
same,inhibition,"[13]; single agent, at 5 µM",99.3% and 93.9%
same,inhibition,"[14]; BGB IC20 combo, at 0.005 µM",36.5% and 11%
same,inhibition,"[14]; BGB IC40 combo, at 0.005 µM",24.4% and 20.7%
same,inhibition,"[14]; BGB IC40 combo, at 0.05 µM",97.8% and 93%
same,inhibition,[14]; at 0.5 µM,-31.6% (inactive) and -19.6% (inactive)
same,inhibition,"[14]; cisplatin combo, at 0.05 µM",97.7% and 92.8%
same,inhibition,"[14]; cisplatin combo, at 0.5 µM",-49.4% and -14.7%
same,inhibition,"[14]; cisplatin combo, at 5 µM",10.2% and -21.6%
same,inhibition,"[14]; measured here: 5 uM single agent, at 5 µM",20% and -23%
same,inhibition,[15]; at 0.5 µM,61% (inactive) and 41.3% (inactive)
same,inhibition,[15]; [34],-9.37% and -18.3%
same,inhibition,[15]; [37],79.3% and 71.8%
same,inhibition,[15]; [38],96.9% and 96.1%
same,inhibition,[16]; at 0.5 µM,57.3% (inactive) and 32.6% (inactive)
same,inhibition,"[16]; measured here: with BGB IC20, at 0.5 µM",48% and 25.2%
same,inhibition,"[16]; measured here: with BGB IC20, at 5 µM",97.7% and 98.3%
same,inhibition,"[16]; measured here: with cisplatin IC20, at 0.5 µM",80.3% and 42.5%
same,inhibition,"[16]; measured here: with cisplatin IC20, at 5 µM",99.8% and 98.9%
same,inhibition,"[16]; single agent, at 5 µM",99.3% and 97.6%
same,inhibition,[17]; at 0.5 µM,0.19% (inactive) and -6.59% (inactive)
same,inhibition,"[17]; measured here: combination with BGB at IC20, at 0.5 µM",-0.645% and -36.5%
same,inhibition,"[17]; measured here: combination with cisplatin at IC20, at 0.5 µM",30.1% and 43.8%
same,inhibition,[18]; at 0.5 µM,42.6% (inactive) and 20.9% (inactive)
same,inhibition,"[18]; measured here: combo with BGB at IC20, at 0.5 µM",34.7% and 26.6%
same,inhibition,"[18]; measured here: combo with cisplatin at IC20, at 0.5 µM",87.6% and 25.8%
same,inhibition,[19]; at 0.5 µM,18.2% (inactive) and 10.7% (inactive)
same,inhibition,"[19]; measured here: inhibition with BGB combination, at 0.05 µM",0.005% and -12.1%
same,inhibition,"[19]; measured here: inhibition with cisplatin combination, at 0.05 µM",-11.8% and 3.27%
same,inhibition,[20]; at 0.5 µM,39.2% (inactive) and 22.4% (inactive)
same,inhibition,[20]; [37],66.8% and 38.1%
same,inhibition,[20]; [38],99.8% and 92.3%
same,inhibition,[21]; at 0.5 µM,18.4% (inactive) and 2.92% (inactive)
same,inhibition,"[21]; measured here: BGB combination, at 0.5 µM",16.3% and -2.7%
same,inhibition,"[21]; measured here: BGB combination, at 5 µM",55.1% and 44.4%
same,inhibition,"[21]; measured here: cisplatin combination, at 0.5 µM",15.5% and -5.2%
same,inhibition,"[21]; measured here: cisplatin combination, at 5 µM",49.1% and 36.5%
same,inhibition,"[22]; BGB combination, concentration series, at 5 µM",98.1% and 86.1%
same,inhibition,[22]; at 0.5 µM,28.5% (inactive) and 10.5% (inactive)
same,inhibition,"[22]; cisplatin combination, concentration series, at 5 µM",104% and 98.8%
same,inhibition,[23]; at 0.5 µM,5.28% (inactive) and 8.78% (inactive)
same,inhibition,"[23]; measured here: combo with BGB IC20, at 0.5 µM",3.25% and 5.25%
same,inhibition,"[23]; measured here: combo with cisplatin IC20, at 0.5 µM",2.55% and 12.8%
same,inhibition,[24]; at 0.5 µM,46.5% (inactive) and 28.3% (inactive)
same,inhibition,"[24]; cisplatin combination, at 0.5 µM",67% and 52.4%
same,inhibition,"[24]; cisplatin combination, at 5 µM",97.3% and 96.5%
same,inhibition,"[24]; measured here: BGB IC40 combination 0.05 uM, at 0.05 µM",51.3% and 7.15%
same,inhibition,"[24]; single agent, at 5 µM",87.5% and 72.2%
same,inhibition,[25]; at 0.5 µM,49.1% (inactive) and 37.1% (inactive)
same,inhibition,"[25]; cisplatin combo, at 5 µM",94.3% and 95%
same,inhibition,"[25]; measured here: BGB IC40 combination, at 0.05 µM",11.6% and 4.4%
same,inhibition,[25]; [37],71.2% and 58%
same,inhibition,"[25]; single agent, at 5 µM",95.5% and 86.6%
same,inhibition,[26]; at 0.5 µM,74.5% (inactive) and 39.4% (inactive)
same,inhibition,[26]; [35],71.4% and 25.4%
same,inhibition,[26]; [36],76.1% and 45.2%
same,inhibition,"[26]; single agent, at 0.05 µM",28.6% and -12.8%
same,inhibition,"[26]; single agent, at 5 µM",73.7% and 44.8%
O=C(NCc1ccncc1)C12C[C@H]3C[C@@H](C1)CC(c1ccc(Cl)cc1)(C3)C2,AC50,[1],14.8 µM (active)
O=C(NCCCCN1CCOCC1)c1cc2ccccc2o1,outcome,[1],inactive
same,outcome,[2],inactive
same,outcome,[3],inactive
same,outcome,[4],inactive
same,outcome,[5],inactive
same,outcome,[6],inactive
same,AC50,[7],23.5 µM (active)
same,outcome,[8],inactive
COc1cc(OC)c2c(=O)[nH]c(-c3cc(C)c(OCCO)c(C)c3)nc2c1,outcome,[27],inactive
same,outcome,[8],inactive
same,fold change,[9]; [28],0.96 (inactive)
same,fold change,[9]; [29],0.714
same,cell count,[9]; [30],7650
same,cell count,[9]; [31],7970
same,z-score,[11]; [32],-0.573 (inactive)
same,z-score,[11]; [33],-1.26
